Rows were chosen to be rich in hits. Some 1.8% of all compounds tested hit in one or more screens of this group.
PrPC surface inh = inhibitors of human cell surface prion protein PrPC, primary screen, cell-based, TR-FRET; actives 0.43% (n = 370,000); TR-FRET read-out; inhibition, % at 13.8 µM; AID 720596, 2013; Major prion protein (Homo sapiens), P04156; in the data active = inhibition above about 24%; also: 0% = median of the test wells and 100% = reference compound wells
MazF activator = activators of E. coli MazEF toxin-antitoxin RNase, primary screen, biochemical, fluorescence, uHTS; activation, % at 20 µM; actives 0.32% (n = 350,000); Endoribonuclease toxin MazF (Escherichia coli (strain K12)), P0AE70; AID 504720, 2011; FAM/BHQ RNA-DNA oligo cleavage fluorescence, 5 h; in the data active = activation above about 50%
Target sequence (P0AE70 whole entry, looked up): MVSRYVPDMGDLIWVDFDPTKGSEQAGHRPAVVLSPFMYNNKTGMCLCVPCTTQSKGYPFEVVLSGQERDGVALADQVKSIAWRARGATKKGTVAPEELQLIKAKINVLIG
DUSP3 inh = VHR1 phosphatase inhibitors, primary screen, biochemical, absorbance, uHTS; Dual specificity protein phosphatase 3 (Homo sapiens), P51452; recombinant VHR phosphatase, pNPP absorbance; inhibition, % at 13.3 µM; actives 0.52% (n = 290,000); in the data active = inhibition above about 50%
Target sequence (P51452 whole entry, looked up): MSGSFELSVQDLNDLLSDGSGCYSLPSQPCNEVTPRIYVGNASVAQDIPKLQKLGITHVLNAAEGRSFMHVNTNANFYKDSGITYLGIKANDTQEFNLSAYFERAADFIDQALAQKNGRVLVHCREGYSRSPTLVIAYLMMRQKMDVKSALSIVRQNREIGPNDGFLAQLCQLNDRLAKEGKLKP
Y pestis TopoI = Yersinia pestis topoisomerase I inhibitors, primary screen, biochemical, cleavage product accumulation, plate reader, single point | DNA topoisomerase I (Yersinia pestis CO92) | Y. pestis Topo-I cleavage product accumulation | activity, % at 10 µM | actives 0.064% (n = 360,000); in the data active = activity above about 50%, passing the limit was not always enough
CCHF vOTU inh = CCHFV vOTU protease inhibitors, primary screen, biochemical, Pep-AMC substrate, fluorescence; inhibition, % at 11.5 µM; actives 0.55% (n = 370,000); in the data active = inhibition above about 30%; also: 0% = vehicle wells with enzyme and 100% = no enzyme wells
Vc quorum ag = inducers of Vibrio cholerae quorum light production without autoinducers, primary screen, BH1578 luxS cqsA deficient, single point | V. cholerae BH1578 lux reporter, luminescence, 6 h | actives 0.16% (n = 350,000) | activation, % at 18.7 µM; in the data active = activation mostly above about 9.7%, no sharp cut-off
The depositor's hits bear a star; i = inactive; x = not tested or not shown; + = active, no number.

SMILES	PrPC surface inh	MazF activator	DUSP3 inh	Y pestis TopoI	CCHF vOTU inh	Vc quorum ag
Nc1c(C(=O)c2cccs2)oc2ccccc12	-1.3	1.1	17.2	0.9	4.0	0.3
COc1ccc(OC)c(S(=O)(=O)N(C)CC(=O)N2CCCCC2)c1	-2.6	-2.6	52.8*	10.2	-2.4	-0.2
Cc1ccc(OCc2cc(C(=O)N3CCc4sccc4C3)no2)cc1C	6.8	-4.8	-7.8	53.6*	-17.8	-0.8
O=C(NC(=S)Nc1ccc(N2CCN(C(=O)c3ccccc3)CC2)cc1)c1cccs1	7.1	11.4	29.8	-5.5	8.6	i
CCC(NC(=O)c1ccccc1NC(=O)C(C)(C)C)C(=O)N1CC(C)OC(C)C1 (centres undefined)	0.9	52.1*	x	-5.7	16.7	0.0
Cc1cc(C)cc(NC(=O)c2cc3c(=O)n4ccccc4nc3s2)c1	-5.2	69.5*	35.6	7.8	26.2	-0.9
O=c1[nH]c(=O)n(C2CCCCCC2)c(O)c1C=NC1CCN(Cc2ccccc2)CC1	-4.6	2.4	17.0	17.2	3.6	38.3*
O=C(CNCc1cccs1)NC12CC3CC(CC(C3)C1)C2	5.0	7.2	29.7	10.4	-12.2	i
COc1cc(/C=C2\SC(=S)N(CC(=O)Nc3ccc(O)cc3)C2=O)cc(OC)c1OC	-2.1	7.9	55.8*	-4.6	8.8	i
O=c1[nH]c2ccccc2nc1/C=C/c1ccc(F)cc1	-4.6	849.1*	26.4	3.9	-3.4	-0.5
Cc1ccc(OCCNC(=O)c2ccc(C)cc2)cc1	2.9	-13.9	x	-2.5	-15.3	i
CCOC(=O)c1c(NC(=S)Nc2ccc(Cl)cc2)sc2c1CCN(C)C2	-11.1	170.9*	14.1	-5.3	-6.6	-0.4
CC(=O)Nc1ccc(N2CCCCC2)cc1	0.1	5.9	29.7	-2.9	9.6	i
Cc1nc2ccc(S(=O)(=O)NCC(=O)N(C)Cc3ccc(F)cc3)cc2s1	-2.8	x	x	x	-2.8	x
CCN1C(=O)[C@@H]2[C@@H](c3ccc(-c4ccc(Cl)c(Cl)c4)c(OC)c3)N3CCCC[C@@]3(C(=O)OC)[C@@H]2C1=O	4.4	-17.4	x	7.3	1.6	i
O=C(Cc1c(C(=O)O)[nH]c2ccc(Cl)cc12)Nc1ccc2c(c1)OCCO2	2.4	-2.4	51.7*	1.3	11.6	-0.3
COc1cccc(-c2nc(CS(=O)(=O)CC(=O)NCCCN3C(C)CCCC3C)c(C)o2)c1 (centres undefined)	-5.2	9.8	56.8*	-0.1	14.7	i
CC(C)C[C@H]1CNC(=S)N1CC1CCN(CC2CCC(C(C)(C)C)CC2)CC1 (some centres undefined)	-6.0	-9.0	x	3.8	11.6	-1.1
COc1ccc(OC)c(NC(=O)Nc2ccc3c(c2)CCC3)c1	7.6	-4.0	32.2	4.7	0.8	-1.6
Cc1nc(N)nc(N)c1Oc1ccc(Cl)cc1	-0.1	0.1	x	1.4	2.9	525.6*
COc1cc(/C=N/Nc2ccc(C(=O)O)cc2)cc(OC)c1OC	1.1	-0.4	17.0	-3.4	-0.4	-1.0
Cc1ccc(NC(=O)CC2S/C(=N/N=C/C=C/c3ccccc3)NC2=O)cc1Cl (centres undefined)	-1.5	54.8*	-4.4	-0.5	5.2	-0.3
C/C(CC(=O)NCc1ccco1)=N\NC(=O)Cc1ccc(-c2ccccc2)cc1	-4.6	79.0*	28.2	0.6	9.4	-0.2
CCN(CC)CC(=O)NC1CCCc2c1cnn2-c1cc(F)cc(F)c1 (centres undefined)	4.5	1.6	x	1.5	2.6	-0.9
O=C(NCc1ccco1)c1cc(-c2cccs2)nc2ccccc12	-8.8	+	7.4	1.3	-96.1	-3.6
SMILES	PrPC surface inh	MazF activator	DUSP3 inh	Y pestis TopoI	CCHF vOTU inh	Vc quorum ag
O=C1c2ccccc2-c2onc3ccc(NCc4ccco4)c1c23	x	i	41.4	32.9	x	i
COC(=O)c1ccccc1C(=O)N1CCCC(C(=O)c2ccc(OC)c(OC)c2)C1 (centres undefined)	-5.6	2.3	10.1	-7.6	8.9	-1.6
O=C(CCl)NN=C(c1ccccc1)c1ccccc1	5.7	59.4*	12.9	19.3	-10.2	i
O=C1CC(N2CCCN(Cc3ccccc3)CC2)=NC(=O)N1c1ccc(Br)cc1	4.8	x	x	x	7.1	x
CC(C)NS(=O)(=O)c1ccc(CCC(=O)NCc2ccncc2)cc1	12.4	-1.5	38.8	-1.0	-1.4	i
CCc1ccccc1NC1=NCC(=O)N1C1CCCC1	-3.1	-11.7	53.0*	-0.6	7.8	i
CC(=O)c1ccc(N2CCN(C(=O)c3cc4c(C)nc5ccccc5c4o3)CC2)cc1	7.2	55.9*	14.2	18.3	-8.8	i
CC(=O)Nc1ccc(S(=O)(=O)NCCc2ccc3c(c2)OCCO3)cc1	-3.6	-8.7	x	6.7	-1.6	-0.2
O=C1CC(c2ccc(O)c(O)c2)Oc2c1ccc(O)c2O (centres undefined)	-5.2	52.7*	14.2	-16.8	20.2	-0.4
CCOC(=O)N1CCN(C(=O)C[C@H]2C[C@@]3(C(=O)OC)C(=C[C@H](C(C)(C)C)O[C@@H]3C)N(CCC3=CCCCC3)C2=O)CC1	5.9	x	x	x	15.8	x
Cn1c(SCC(=O)Nc2ccc(S(=O)(=O)Nc3nccs3)cc2)nc2sc3c(c2c1=O)CCCC3	7.2	x	x	x	9.6	x
COC(=O)c1ccc(/C=N\N2CCN(c3ccccc3)CC2)cc1	-4.2	11.5	51.3*	0.1	0.6	-0.5
COc1ccc(Cc2nnc(SCC(=O)Nc3ccc(C)cc3)n(N)c2=O)cc1	6.1	6.8	x	28.8	29.9*	i
CCCCC[C@H](O)/C=C/[C@@H]1[C@H]2C/C(=C/CCCC(=O)O)O[C@H]2C[C@H]1O	17.3	x	x	x	11.6	x
Cc1ccc(NC2=C(Cl)C(=O)c3ccccc3C2=O)cc1	-6.0	-1.0	-8.8	-10.9	-5.5	-2.4
O=c1c(Br)ccc(Br)cc1Br	87.5*	7.1	x	3.4	9.1	i
COC(=O)[C@]12C[C@H](CC(=O)N3CCCC3)C(=O)N(Cc3ccco3)C1=C[C@H](C(C)C)O[C@@H]2C1CC1	-3.7	x	x	x	-0.9	x
Cc1ccc(NC(=O)CN2CCC(C(=O)c3ccc(F)cc3)CC2)cc1	-7.6	1.0	7.5	5.9	10.8	3.8
COc1ccc(C2C(C(=O)c3cccs3)=C(O)C(=O)N2c2nnc(C)s2)cc1OC (centres undefined)	x	69.0*	30.5	2.0	x	i
CCn1nc(NC(=O)C(C)C)c2cc3cccc(C)c3nc21	-8.2	12.6	56.0*	-5.0	6.1	1.4
COc1ccc(NC(=O)Nc2ccccc2F)cc1	6.8	2.7	11.6	-5.4	2.3	-0.5
O=C(OC1CCCCC1)c1ccc2c(c1)C1C=CCC1C(C(=O)O)N2 (centres undefined)	x	x	87.4*	x	x	x
Cc1ccc(C(=O)NC2CC3CCCC(C2)N3Cc2ccccc2)cc1 (centres undefined)	0.8	6.3	52.8*	4.5	-6.9	-0.4
O=C(Nc1ccccc1)c1cc(C2CCCCN2S(=O)(=O)c2cccs2)on1 (centres undefined)	22.2	x	x	22.6	-7.2	i
O=S(=O)(Nc1cccc2ccccc12)c1cccs1	-1.0	0.6	-9.1	6.1	7.1	i

Source: PubChem BioAssay (several laboratories)
